# Screening results as filed in PubChem BioAssay.
# NPC1 promoter act = activates the NPC1 promoter; AID 485313; Potency, µM (series often up to 9.22 µM), for the others: at the highest dose activation, hits mostly activators; 320,000 compounds, 2.4% hits; Huh7 NPC1 promoter luciferase reporter, 24 h; further: % of control where 0% means no effect; nearly all actives have a fitted effect of over 60% in size
#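 In 1536-well qHTS, Huh7 cells harboring an NPC1 promoter–luciferase construct received compound for 24 h; activation was quantified by luminescence following luciferase reagent addition.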
# SMN2 splice enh = increases expression of the SMN2 splice variant | Potency, µM (titrated, usually from 46.1 µM), for the others: at the top dose activity change, positive = activation, usual class: activators | AID 1458 | 210,000 compounds, 2.8% hits | HEK293 SMN2-luciferase splicing reporter, luminescence, 30-36 h; further: % of control where 0% means no effect; nearly all actives have a fitted effect of over 55% in size
#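 HEK293 cells carry an SMN2 minigene-luciferase reporter in which exon 7 inclusion puts luciferase in frame. Cells were seeded at 2000 cells/well, attached for 10-12 hours, then exposed to compounds for 30-36 hours at 37C before ONE-Glo luminescence.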
# Luc counter = counter-screen: inhibitors of Kinase-Glo firefly luciferase; Q27757; Potency, µM (series often up to 38.3 µM), for the others: top-dose activity change, negative = inhibition, actives largely listed as inhibitors; 200,000 compounds, 0.28% hits; Kinase-Glo luciferase, ATP luminescence, 8 min; further: on the % scale 0 is the no-effect control and ±100 the full control effect; nearly all actives have a fitted effect of over 60% in size
#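 Kinase-Glo luciferase light output from ATP and luciferin was measured with 10 uM ATP, within the enzyme's linear range. Buffer: 50 mM imidazole pH 7.2, 50 mM KCl, 7 mM MgCl2, 0.01% Tween 20, 0.05% BSA; luminescence read after 8 min at ambient temperature.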
# Rab9 promoter act = activates the Rab9 promoter | Huh7 Rab9 promoter-luciferase reporter, luminescence, 24 h | Potency, µM (doses to about 9.22 µM), without a hit: at the top dose activation, negative = inhibition, hits mostly activators | 320,000 compounds, 2.8% hits; further: % of control where 0% means no effect; nearly all actives have a fitted effect of over 60% in size
#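 Measured in stably transfected Huh7 cells bearing a Rab9 promoter–luciferase construct: 24 h compound treatment at 37 °C, followed by luminescence detection.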
# FLuc modulator = inhibits or activates purified firefly luciferase, miR-21 counter-screen; purified FLuc, Km substrates, luminescence inhibition; Potency, µM (series often up to 57.5 µM), without a hit: at the highest dose activity change, negative = inhibition, hits mostly inhibitors; 360,000 compounds, 6.9% hits; AID 588342;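 further: plate controls were vehicle for no effect and reference inhibitor for full effect; nearly all actives have a fitted effect of over 55% in size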
# Target sequence (P08659 whole entry, looked up): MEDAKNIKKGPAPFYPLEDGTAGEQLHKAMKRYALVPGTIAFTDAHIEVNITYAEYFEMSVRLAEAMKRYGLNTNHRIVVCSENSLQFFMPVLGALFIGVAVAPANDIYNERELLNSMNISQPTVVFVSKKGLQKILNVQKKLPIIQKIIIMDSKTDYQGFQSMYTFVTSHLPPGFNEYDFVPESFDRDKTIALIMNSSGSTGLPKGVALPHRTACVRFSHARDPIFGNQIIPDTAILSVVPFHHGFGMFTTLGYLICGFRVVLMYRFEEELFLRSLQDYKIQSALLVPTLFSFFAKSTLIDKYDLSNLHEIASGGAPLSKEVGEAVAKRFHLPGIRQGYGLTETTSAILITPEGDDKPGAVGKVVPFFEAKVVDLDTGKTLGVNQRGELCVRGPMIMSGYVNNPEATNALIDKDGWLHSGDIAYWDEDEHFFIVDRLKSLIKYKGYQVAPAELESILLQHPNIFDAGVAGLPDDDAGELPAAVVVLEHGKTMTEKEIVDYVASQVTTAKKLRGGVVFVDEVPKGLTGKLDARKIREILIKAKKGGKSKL
#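 Purified P. pyralis luciferase (10nM final) with 10uM D-luciferin and 10uM ATP (Km levels) in 50mM Tris acetate pH 7.5, 10mM Mg acetate, 0.01% Tween-20, 0.05% BSA; qHTS 6-point titration, ~60 µM downward; luminescence read.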
# ELG1 genotoxic = genotoxicity induction in ELG1-luciferase HEK293T cells | Potency, µM (doses to about 46 µM), inactives show at the top dose activity change, positive = activation, usual class: activators | 330,000 compounds, 1.3% hits | AID 504466 | HEK293T ELG1-luciferase reporter, luminescence, 16 h; further: % of control where 0% means no effect; nearly all actives have a fitted effect of over 60% in size
#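 Cells (2,000/well) expressing the ELG1-luciferase fusion are dosed by pin tool and kept 16 hr at 37 °C, 5% CO2. Signal comes from ONE-Glo luciferase reagent after 30 min at room temperature.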
# The depositor's hits bear a star; u = inconclusive; x = no result given; [ ] = remark or other dose. This is a sample that favours compounds with a hit; in the whole collection about 7.4% have one here. The call rests on the fitted dose curve; in most records, active means well fitted curve in the direction sought with a large enough effect; inconclusive means small, poorly fitted or top-dose-only effect, or another doubt; inactive means no such curve, though single readings can be large; an effect the other way counts as inactive or inconclusive. Potency means the concentration at half of the fitted maximal effect.
SMILES,NPC1 promoter act,SMN2 splice enh,Luc counter,Rab9 promoter act,FLuc modulator,ELG1 genotoxic
COCCNC(=O)c1ccc(CSc2nc3ccccc3s2)cc1,u,x,x,u,u,14.3%
CN(C)c1ccc(N2CN=C3SCC(=O)N3C2)cc1,14.9%,-12.2%,-6.6%,6.3%,10.7µM*,u
COC(=O)C/C=C/[C@@H](C)[C@H](OC)c1c(Br)ccc2c1OCO2,x,4.2%,-0.5%,x,x,x
CCC(COC)NC(=O)CCc1nnc(Cc2cccc(C(F)(F)F)c2)o1 (stereo unspecified),1.5%,x,4.8%,25.0%,u,13.9%
O=C(OCC(=O)c1c[nH]c2ccccc12)c1cccc([N+](=O)[O-])c1,15.9%,x,x,13.2%,16.9µM*,11.2%
COC(CNC(=O)c1cccc2c1C(=O)N(Cc1cccnc1)C2)OC,-3.8%,0.0%,-4.0%,-5.5%,0.1%,0.0%
Cc1ccc(-c2cc(C(=O)N/N=C/c3c(C)nn(C)c3C)c3ccccc3n2)cc1C,29.3%,u,-4.7%,u,0.601µM*,u
COC(/C=C/Nc1ccc(OC)cc1)=C(C#N)C#N,-5.9%,12.5%,-2.9%,-24.1%,-0.9%,-0.4%
O=C(C1CC1)N1CCN(c2nc3c(Cl)cccc3s2)CC1,x,x,x,x,-12.5%,x
COc1cccc(NC(=O)c2cnsn2)c1,29.5%,-11.7%,u,14.9%,u,u
Cc1ccccc1C1=N/C(=C/c2cccs2)C(=O)O1,-0.5%,-20.5%,-5.9%,3.3%,3.38µM*,0.2%
Cc1cc(C)c2nc3sc(C(=O)N4CCOCC4)c(N)c3cc2c1,2.24µM*,x,x,u,0.213µM*,1.46µM*
O=C(Nc1ccccc1)C(=O)c1c[nH]c2ccccc12,3.55µM*,x,x,1.78µM*,1.69µM*,0.92µM*
CCC(=O)N1CCc2cc(Br)cc(S(=O)(=O)N3CCCC(C(=O)NCc4ccccc4)C3)c21 (stereo unspecified),x,-18.2%,x,x,-2.0%,x
O=c1c(-c2ccc(O)cc2)coc2cc(OC3OC(CO)C(O)C(O)C3O)ccc12 (stereo unspecified),3.16µM*,u,-2.8%,u,u,16.4µM*
COc1ccc(C2NC(=O)NC(C)=C2C(=O)Nc2cc(C)cc(C)c2)c(OC)c1 (stereo unspecified),x,-1.5%,x,x,-9.0%,x
CCN(CC)c1ccc(NC(=O)C2COc3ccc(OC)cc3C2)c(C)c1 (stereo unspecified),x,x,x,x,3.1%,x
Cn1c(=O)n(C)c2cc(/C=N/NC(=O)c3ccc(Cl)cc3Cl)ccc21,0.0%,28.4%,-0.5%,-3.6%,4.6%,13.7%
O=C(COC(=O)CCCNC(=O)c1ccc(Cl)cc1)Nc1ccc(Br)cc1,-1.0%,-0.4%,0.3%,0.2%,3.38µM*,1.7%
COC(=O)c1c(C)[nH]c(C=O)c1-c1ccccc1,27.1%,x,x,u,13.5µM*,u
COc1ccc(/C=C/C(=O)NC2CC3CCC2C3)cc1 (stereo unspecified),11.7%,x,x,19.1%,16.9µM*,u
COc1ccc(N2CCN(Cc3nc4c(c(=O)n(C)c(=O)n4C)n3C(C)C)CC2)cc1,x,x,x,x,-1.4%,x
Cc1ccc(NC(=S)N2CCN(Cc3ccccc3)CC2)cc1,-0.2%,-58.2%,-1.0%,13.9%,12µM*,34.3%
C=CCn1cccc(C(=O)Nc2ccc(C)c(C)c2)c1=O,1.58µM*,x,x,2.24µM*,10.7µM*,u
COc1ccc(N/C=C/C(=O)c2ccccc2)cc1,0.316µM*,x,x,0.126µM*,0.12µM*,0.411µM*
SMILES,NPC1 promoter act,SMN2 splice enh,Luc counter,Rab9 promoter act,FLuc modulator,ELG1 genotoxic
O=c1c2cccnc2[nH]c(=S)n1CCCN1CCN(c2ccc(F)cc2)CC1,1.5%,7.94µM*,6.3%,0.0%,-1.3%,10.2%
NC(N)=Nc1ccc(-c2ccc(N=C(N)N)cc2)cc1,x,2.0%[9.22 µM],0.3%[7.66 µM],x,x,x
Cc1ccc2[nH]c(C(=O)Nc3ccccc3)cc2c1,x,x,x,x,2.13µM*,x
O=C(Nc1ccc(-c2nc3ccccc3s2)c(OC(=O)c2ccccc2)c1)c1ccccc1,1.58µM*,2.82µM*,0.2%,1.41µM*,u,u
Nc1ccc(C(=O)OCC(=O)N2CCOCC2)cc1[N+](=O)[O-],u,20µM*,-0.8%,u,u,u
CCc1noc(C)c1C(=O)Nc1nc(-c2ccc(NC(C)=O)cc2)cs1,-2.1%,x,x,-7.5%,-10.1%,-30.1%
CC(=O)Nc1ccc(SCC(=O)Nc2ccc3c(c2)OCCO3)cc1,x,x,x,x,x,8.2%
O=C1NN(c2ccccc2)C(=O)/C1=C\c1cccc(OC(=O)c2cccs2)c1,-3.5%,-0.4%,16.9%,1.5%,u,18.7%
C/C(=C\C(=S)Nc1ccccc1)Nc1ccc2ccccc2c1,16.2%,-1.7%,-0.2%,14.1%,16.9µM*,26.2%
COC(=O)c1ccc(COC(=O)c2ccc(N(C)C)cc2)cc1,u,7.08µM*,1.3%,21.1%,-15.0%,0.0%
CCN1CCN(c2csc3ccc(Br)cc3c2=O)CC1,x,x,x,x,13.5µM*,x
CC(C)(O)C#Cc1ccc([C@@H]2C[C@H]3CN(c4ccccc4)C(=O)[C@]34CCCN24)s1,-37.0%,u,0.4%,-32.2%,3.3%,-3.3%
O=C(c1ccco1)N1N=C(c2ccc3nccnc3c2)CC1c1ccccc1 (stereo unspecified),-8.0%,0.5%,0.4%,16.5%,16.9µM*,6.1%
CCCCC(=O)O[C@]1(C(=O)CO)[C@H](C)C[C@H]2[C@@H]3CCC4=CC(=O)C=C[C@]4(C)[C@@]3(F)[C@@H](O)C[C@@]21C,x,x,2.2%[39.9 µM],x,x,x
Cn1c2cc(B(O)O)sc2c2cnn(Cc3ccc(F)cc3F)c(=O)c21,-13.5%,x,x,1.6%,-9.4%,x
CC1(C)CCc2cc(-c3ccnc(=S)[nH]3)ccc2O1,0.447µM*,x,x,0.631µM*,10.7µM*,1.46µM*
c1ccc(Sc2ncnc3c2oc2ccccc23)cc1,u,u,-9.0%,u,8.49µM*,u
CCCCn1cnc2cc(NC(=O)c3cc(OC)c(OC)c(OC)c3)ccc21,x,-1.7%,x,x,-17.5%,x
N#Cc1c(-n2ncnc2-c2cccc(Br)c2)sc2c1CCCCC2,x,-2.9%,x,x,3.38µM*,x
N#C/C(=C(/O)c1cc2ccccc2o1)c1nc2ccccc2s1,3.16µM*,x,x,u,6.75µM*,2.5%
COc1cccc(/C=C2\SC(=S)N(CCC(=O)NNC(=O)c3ccccc3OC)C2=O)c1,5.4%,x,x,-1.0%,-17.6%,-3.5%
Cc1ccc(C)c(/C=C2\N=C(c3ccccc3F)OC2=O)c1,-8.0%,x,x,6.1%,u,1.7%
